# Hit rate of the full screen: of about 190,000 compounds, about 1,300 (0.68%) were called active. Only a selection was taken, and actives are over-represented in it overall. A number with no mark means an inactive call. Cut-off read from the data, not from the text of the source: active = inhibition above about 50%; inactive = the rest.
# Target: Mannose-6-phosphate isomerase (Homo sapiens) (UniProt P34949)
# Assay: human PMI inhibitors, high substrate, primary screen, biochemical, fluorescence intensity, high mannose 6-phosphate (AID 1220)
# Settings: recombinant PMI enzyme, coupled fluorescence intensity; at 20 µM; stronger effect = higher value
# Mannose-6-phosphate isomerase (Homo sapiens), sequence (P34949 whole entry, looked up): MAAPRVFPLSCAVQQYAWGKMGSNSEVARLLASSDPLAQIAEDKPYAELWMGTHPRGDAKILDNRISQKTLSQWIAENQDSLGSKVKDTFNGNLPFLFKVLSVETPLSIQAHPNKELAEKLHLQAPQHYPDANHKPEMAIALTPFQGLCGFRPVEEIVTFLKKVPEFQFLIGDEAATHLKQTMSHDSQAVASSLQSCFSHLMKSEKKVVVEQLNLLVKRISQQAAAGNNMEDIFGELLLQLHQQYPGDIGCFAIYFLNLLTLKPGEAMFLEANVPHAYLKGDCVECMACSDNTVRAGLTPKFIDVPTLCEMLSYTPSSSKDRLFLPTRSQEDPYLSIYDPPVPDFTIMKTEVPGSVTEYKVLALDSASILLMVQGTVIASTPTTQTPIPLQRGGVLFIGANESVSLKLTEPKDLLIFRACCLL
row,Compound,inhibition
1,Cc1occc1C(=O)NNC(=S)NCc1ccc(Cl)cc1,-4.2%
2,Cc1cnc(NC(=O)CC2CCCC2)s1,-13.1%
3,CCCCCCOC1(c2ccccc2)OC(=O)c2ccccc21 (centres undefined),11.5%
4,Clc1cccc(-c2ccc(C=Nc3ccc(N4CCOCC4)cc3)o2)c1Cl,63.9% (active)
5,Cc1ccc(OCCOc2ccc(Br)cc2/C=N\NC(N)=O)cc1,4%
6,CCn1nc(C)c(C(=O)Nc2cc(Oc3ccc(Cl)cc3)cc([N+](=O)[O-])c2)c1C,4.3%
7,Nc1cc(Cl)ccc1Oc1ccc(Cl)cc1,-1.6%
8,CCCCn1c2nc3ccccc3nc2c2c(=O)n(CCC)cnc21,7.3%
9,COc1cc(/C=C(\C#N)c2nc3ccccc3n2C)cc(OC)c1O,57% (active)
10,Cc1cc(S(=O)(=O)NCC(C)C)ccc1OCC(=O)NCC1CCCO1 (centres undefined),15.5%
11,Cc1cc(N)ccc1NC(=O)c1ccccc1,12.9%
12,CN(C)c1nc(N)nc(-c2nc3ccccc3s2)n1,6.8%
13,Cc1cccc(OCC(=O)N/N=C\c2cn(C)c3ccccc23)c1,-0.8%
14,Cc1ccnc(N2C3CCC2CC(O)(c2ccccc2)C3)n1 (centres undefined),-10.5%
15,Cc1ccc(N2CSC3=C(C#N)C(c4cccs4)CC(=O)N3C2)cc1 (centres undefined),-74.9%
16,COc1ccc(N2CCn3c2nc2c3c(=O)n(CCCc3ccccc3)c(=O)n2C)cc1,-5.3%
17,COC(=O)c1cc(COc2ccc3oc(C)c(C(=O)OC(C)C)c3c2)c(C)o1,-0.3%
18,COCCCNC(=O)c1cc2cc(Br)ccc2oc1=O,-0.9%
19,CCOC(=O)C(C#N)C(Cc1ccccc1)c1ccco1 (centres undefined),5.7%
20,CC1(C)CC2CC(C)(CN2Cc2c(O)ccc3ccccc23)C1 (centres undefined),66.3% (active)
21,O=C(O)c1ccc2c(c1)CCC2,0.1%
22,COc1cc(/C=C2/C(C)=C(C#N)c3nc(N)c(C#N)c(C)c32)ccc1OCC(=O)O,50.9% (active)
23,NC(Cc1c[nH]c2ccccc12)C(=O)NCc1ccco1 (centres undefined),55.4% (active)
24,NC(=O)NNC1=Nc2cccc3cccc1c23,8.5%
25,C/C(CC(=O)Nc1ccccn1)=N\NC(=O)C(=O)Nc1ccccc1C,13%

row,Compound,inhibition
1,CC(C)CSc1n[nH]c(=S)s1,-41%
2,Cc1ccc(CN2CCCC(CO)(Cc3ccccc3C)C2)s1 (centres undefined),13%
3,O=C(CSc1ccc(-c2ccc(F)cc2)nn1)N1CCCc2ccccc21,13.5%
4,COc1cccc(C2CC(c3c(Cl)cccc3Cl)n3nc(N)nc3N2)c1 (centres undefined),11.8%
5,CCOc1cc(C(=O)Nc2ccc3c4c(cccc24)C(=O)N3CC)cc(OCC)c1OCC,-4.4%
6,CCNc1cc(N2CCCC2)ccc1[N+](=O)[O-],32.8%
7,CC1(C)CC(c2nc(-c3ccccc3)cs2)CCS1 (centres undefined),0.5%
8,S=C(Nc1ccc2cn[nH]c2c1)Nc1ccccc1Cl,42.1%
9,CC1CCN(S(=O)(=O)c2ccc3c(c2)oc(=O)n3CC(=O)N2CCc3ccccc3C2)CC1,-7.5%
10,NC(=O)COC(=O)c1cccc(NS(=O)(=O)/C=C/c2ccccc2)c1,4.6%
11,Cc1oc(/N=C/c2ccc(Cl)cc2Cl)c(C#N)c1C,-5.8%
12,CCC(=O)Nc1c(C#N)c2nc3ccccc3nc2n1-c1ccccc1C,24.5%
13,CCCC(=O)Nc1ccc(C(N)=O)cc1,5.2%
14,COc1cccc(CN2CCN(C(=O)Nc3ccc([N+](=O)[O-])cc3)CC2)c1,10.7%
15,COc1ccc(S(=O)(=O)N2CCSC2c2ccc(OC)c(OC)c2)cc1 (centres undefined),-17.1%
16,c1cc(Nc2cccc3nccnc23)c2nccnc2c1,54.4% (active)
17,Cc1ccc2ccc(C(Nc3ccccn3)c3ccccc3)c(O)c2n1 (centres undefined),11.4%
18,Cc1cc(C)nc(-n2cc(C(=O)c3cc(F)ccc3O)cn2)n1,52.4% (active)
19,COc1cc(Cl)c(C)cc1NC(=O)CSc1nnc(CCC(=O)O)c(=O)[nH]1,6.6%
20,O=C(CN1C(=O)NC2(CCCCCC2)C1=O)NC1CCCCCCC1,-3.9%
21,CN1CCN(C(c2cccnc2)c2ccc3cccnc3c2O)CC1 (centres undefined),39.6%
22,CCCNC(=O)c1ccc2nc(-c3ccccc3)c(-c3ccccc3)nc2c1,11.1%
23,CCOC(=O)c1cc(-c2ccc(C)cc2)n(CCC(=O)NCCN(C)C)c1C,5.6%
24,COc1cc2c(C#N)c(N3CCN(C)CC3)nc(N)c2c(N)n1,34.6%
25,Brc1ccc(/C=N/Nc2ccccn2)cc1,-7.7%

row,Compound,inhibition
1,Cc1ccc2nc(C)/c(=N\O)c(C)nc2c1,2.2%
2,CCOCCCNS(=O)(=O)c1ccc(NC(=O)C2CC(=O)N(c3ccc(C)cc3)C2)cc1 (centres undefined),6%
3,Cc1ccc(NC(=S)NC2CCN(Cc3ccccc3)CC2)cc1,8.2%
4,O=c1cc(O)c2sc(Nc3ccc(F)c(Cl)c3)nc2[nH]1,57.5% (active)
5,CN(C)C(=O)C1(c2ccccc2)CCN(S(=O)(=O)c2ccccc2)CC1,14.9%
6,COc1ccc(N2CSC3=C(C#N)C(c4cc(OC)c(OC)cc4OC)CC(=O)N3C2)c(OC)c1 (centres undefined),36.9%
7,CSc1ccccc1NC(=O)CO/N=C(\C)c1cc2ccccc2o1,14.6%
8,Oc1c(C(c2ccccn2)N2CCC(Cc3ccccc3)CC2)cc(Cl)c2cccnc12 (centres undefined),58.9% (active)
9,CC(=O)OC1CC(C)(C)N(OC(=O)c2ccccc2)C(C)(C)C1,-2.2%
10,COc1ccc(C(CNC(=O)Cc2ccccc2F)N2CCCCC2)cc1 (centres undefined),-1.6%
11,CCOc1cc(CNc2ccc(S(N)(=O)=O)cc2)cc(Cl)c1OC,2.7%
12,NC(=O)c1ccc(C(=O)c2ccc([N+](=O)[O-])cc2)cc1,-7.6%
13,Cc1c2cnn(-c3ccccc3)c(=O)c2c(C)n1CCCC(=O)N1CCN(c2ncccn2)CC1,-2.5%
14,O=C(O)c1cccc(NS(=O)(=O)c2ccc(Cl)c(C(=O)O)c2)c1,1.9%
15,CCN(CC)S(=O)(=O)c1cc(-c2nnc(-c3ccc(Br)cc3)o2)ccc1Cl,3.4%
16,O=C(CCCN1C(=O)/C(=C\c2ccco2)SC1=S)Nc1ccc2ccccc2c1,-8.1%
17,COCCCNC(=S)Nc1ccccc1C,15.8%
18,Cc1nc2cc(NCc3nc4ccccc4n3Cc3ccccc3)ccc2n1C,20%
19,O=C(Nc1ccc(S(=O)(=O)NCc2ccccc2)cc1)Nc1ccc2c(c1)OCO2,8.6%
20,Cc1nc(C#N)c(N/N=C/c2c(F)cccc2Cl)o1,53.3% (active)
21,COc1ccc2nc(N3CCC(C)CC3)c(C#N)cc2c1,-5.3%
22,Cc1cccc[n+]1C1C(c2ccccc2)C(C#N)=C(C(=C=[N-])C#N)NC1(O)C1CC1 (centres undefined),50.8% (active)
23,O=C1OC(Nc2ccc(Br)cc2F)c2ccccc21 (centres undefined),-12.4%
24,CC1(C)Oc2ccc(C(=O)N3CCCC3)cc2N(CC(=O)NCc2ccccc2)C1=O,-8.2%
25,Cc1cc([N+](=O)[O-])cc2c1NC(=O)C2(O)N1CCOCC1 (centres undefined),16.7%

row,Compound,inhibition
1,Cc1ccc(NCCC(=O)c2cccc([N+](=O)[O-])c2)cc1,39.2%
2,CCCc1cc(=O)oc2cc(C)cc(O)c12,2.5%
3,COc1ccc(C2C(C(=O)c3ccc(C)o3)=C(O)C(=O)N2c2cc(C)on2)cc1OC (centres undefined),-22.3%
4,CCC(=O)N1c2ccccc2NC2=C(C(=O)CCC2)C1c1ccc(N(C)C)cc1 (centres undefined),16.3%
5,COc1ccccc1OCc1ccc(C(=O)OCC2CCCO2)o1 (centres undefined),-2%
6,CCCc1c(C)c2c(C)[nH]nc2oc1=O,1.7%
7,COc1ccc(C(C(=O)Nc2ccc3c(c2)OCO3)N(C)C(=O)Cc2c[nH]c3ccccc23)cc1 (centres undefined),18.8%
8,Cc1cc(N2CCN(C)CC2)nc2ccc(NC(=S)NCCCN3CCc4ccccc4C3)cc12,58.5% (active)
9,CCOc1ccc(NC(=O)CN2CCN(CC(=O)Nc3ccc4c(c3)OCCO4)CC2)cc1,-12.8%
10,O=C(/C=C/c1ccc(-c2ccccc2[N+](=O)[O-])o1)c1ccccc1,47.3%
11,O=C(CS(=O)CC(=O)N(c1cccc(F)c1)C(C(=O)NC1CCCCC1)c1ccco1)Nc1ccc(F)cc1 (centres undefined),-6.4%
12,Cc1ccc(C)c(N2CCN(C(=S)Nc3ccc4nc(N5CCOCC5)cc(C)c4c3)CC2)c1,58.5% (active)
13,O=c1[nH]c2ccccc2n2c(-c3ccncc3)nnc12,0.5%
14,Cc1nc2ccccc2c(=O)n1/N=C/c1c(O)ccc2ccccc12,17.6%
15,Oc1[nH]c2ccccc2c1C=Nc1ccc2c(c1)OCO2,8.6%
16,COCCN1C(=O)/C(=C/c2ccc(OCc3ccc(C(=O)O)cc3)c(OC)c2)SC1=Nc1ccccc1,5.1%
17,CCOC(=O)/C(C#N)=C\c1cc(OC)c(OC)cc1[N+](=O)[O-],69.6% (active)
18,OCCNC(=S)Nc1ccc(Oc2ccccc2)cc1,2.2%
19,CCN(CC)CCCNC(=O)c1cn(CC)c2ccc(S(=O)(=O)N3CCc4ccccc4C3)cc2c1=O,0%
20,CC(C)COc1ccc(S(=O)(=O)n2cc(F)c(=O)[nH]c2=O)cc1,50.5% (active)
21,CCOc1cc(N2CCOCC2)c(OCC)cc1NC(C)C(=O)N1CCN(CC)CC1 (centres undefined),57.1% (active)
22,CC(C)C(NC(=O)c1ccc(Br)cc1)C(=O)NC1=NCCS1 (centres undefined),-3%
23,NC(=O)CSc1nc2ccccc2nc1SCC(N)=O,-6.6%
24,Cc1cccc(N=Cc2[nH]c3ccc(Br)c(Cl)c3c2O)c1,-1.9%

# — PubChem BioAssay AID1220 (Sanford-Burnham Center for Chemical Genomics, 2008)
